# Source: PubChem BioAssay (NCI)
# This is part of a sample that, as a whole, favours compounds with a hit. Of some 83,000 tested, about 20% had one in any assay.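 Method: cells in 96-well plates; compound added at one concentration; 48 h incubation; percent growth measured; values under 10 scored active.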 A number with no mark means an inactive call. Calls of active or inactive are those of the source.
# System: LOX IMVI melanoma
# Experiment: NCI-60 one-dose screen, 48 h (100 = growth as untreated, 0 = no growth, -100 = all killed)
# Details: 10 µM unless noted
# Experimental: Growth inhibition of the LOX IMVI human tumor cell line is measured as a screen for anti-cancer activity. Cells are grown in 96 well plates and exposed to the test compound for 48 hours. Compounds are tested at a single concentration, which is 10^-5 M for most compounds. The reported endpoint is percent growth (GI% or GIPRCNT), where numbers from 0 - 100% represent growth inhibition, and numbers from -100% - 0 represent cell death. For example, a value of 40 represents 60% growth inhibition. A value of 0 means no net growth occurred over the course of the experiment. A value of -40 indicates 40% of cells at the beginning of the experiment died by the end of the experiment. A value of -100 means all cells are dead at the end of the experiment.
# NCI-60 Human Tumor Cell Lines Screen was performed using the standard one-dose NCI protocol, which is described in more detail at https://dtp.cancer.gov/discovery_development/nci-60/default.htm.
# Compounds with GIPRCNT values below 10 were considered active. Activity score was based on GIPRCNT using the following formula: […]
# Score is 0 for GIPRCNT values of 100 or above, 50 for GIPRCNT values of 0, and 100 for GIPRCNT values of -100.
row,SMILES,growth
1,Cc1ccc(NC(C(=O)c2ccccc2)c2ccccc2)cc1 (stereo not given),50.5%
2,Cc1cccc(-c2cn3ccnc3c(-c3ccc4ncn(Cc5ccccc5)c4c3)n2)c1,85.2%
3,CC(C)(C)CC(C)(C)n1nnnc1C(NC12CC3CC(CC(C3)C1)C2)c1ccccc1 (stereo not given),87.6%
4,COc1ccc(C/C(C)=C(/c2ccc(OCCCN(C)C)cc2)c2ccc(OC(C)=O)cc2)cc1,47.8%
5,O=C(c1nnc(Nc2ccccc2Br)o1)c1c[nH]c2ccccc12,96%
6,COc1cc(CC(=O)c2ccc(O)c(OC)c2)ccc1O,96.7%
7,CC(C)=CCC[C@](C)(O)[C@H]1CC[C@]2(C)[C@@H]1CC[C@@H]1[C@@]3(C)C/C(=C/c4ccccc4)C(=O)C(C)(C)[C@@H]3CC[C@]12C,93.4%
8,Cc1nn(-c2ccccc2)c(Cl)c1/C=N\N=c1/sc2ccccc2n1C,117%
9,CCCCCCNC(=O)Oc1ccc(/C(=C(\C)c2ccccc2)c2ccc(OCCCN(C)C)cc2)cc1,80.2%
10,CCCCC/C=C/C(C)=C/C1CC(C)C/C=C/CCC(O)C(OC(N)=O)CCC(C)CC(O)C(C)C(=O)O1 (stereo not given),73.9%
11,COc1cc(CC(=O)n2ncc3ccc(N)cc32)cc(OC)c1OC,90.1%
12,COc1ccccc1/C(C)=N/NC(=O)CSc1nc2ccccc2c(=O)n1Cc1ccc(S(N)(=O)=O)cc1,89.9%
13,CC(=O)O[C@H]1Cc2c([nH]c3ccccc23)[C@@H](c2ccc(Cl)cc2)N1C(=O)CCNC(C)(C)C,25.6%
14,O=C(C[n+]1cccc2ccccc21)c1ccc(O)c(O)c1,28.3%
15,CCCCCOc1ccc(/C=N/Nc2cc(C)nc3ccc(Cl)cc23)cc1,-96.9% (active)
16,CCCCCN1C=C/C(=C\C(=O)N(C)c2ccccc2Br)c2ccccc21,93.6%
17,COc1cc2c(cc1OC)C(=O)/C(=C/c1cc(C)c(O)c(C)c1)S2,44.2%
18,COC(=O)C1=C(C(=O)ON)C2C=CC1(C(Cc1ccccc1)Nc1ccccc1)O2 (stereo not given),75.8%
19,OCc1cnccc1NCCCCOc1ccc(Oc2ccccc2)cc1,45.9%
20,Cc1cc(C(=O)/C=C/c2ccc[nH]2)ccc1-n1ccc(C(F)(F)F)n1,90.8%

row,SMILES,growth
1,COc1ccc(-c2nc3sccn3c2/C=C/C(=O)c2ccc3c(c2)OCO3)cc1,38.4%
2,CC1(C)CC[C@]23CC[C@]4(C)[C@H](CC[C@@H]5[C@@]6(C)CCCNC(C)(C)[C@@H]6CC[C@]54C)[C@H]2[C@H]1OC3,-94.9% (active)
3,CC1(C)CC[C@]2(C(=O)O)CC[C@]3(C)C(=CC[C@@H]4[C@@]5(C)Cc6c([nH]c7ccccc67)C(C)(C)[C@@H]5CC[C@]43C)[C@@H]2C1,40.3%
4,COc1cc(/C(C)=C(\c2ccc(Cl)cc2)c2ccc(OCCN3CCCC3)cc2)ccc1F,46%
5,O=C1NN(C(=O)c2ccccc2)C(c2ccc(Cl)c(Cl)c2)=C/C1=C\c1ccc([N+](=O)[O-])cc1,86.9%
6,O=C1Nc2ccccc2/C1=C\c1c(-c2ccc(F)cc2)nc2ccccn12,68.3%
7,Cn1c(-c2c(N)n(CCCN3CCOCC3)c3nc(C#N)c(C#N)nc23)nc2ccccc21,67.7%
8,CN[C@@H](C)C(=O)N[C@H]1CCS[C@H]2CC(C)(C)[C@@H](C(=O)N[C@H]3c4ccccc4C[C@H]3OCC#CC#CCO[C@@H]3Cc4ccccc4[C@@H]3NC(=O)[C@H]3N4C(=O)[C@@H](NC(=O)[C@H](C)NC)CCS[C@H]4CC3(C)C)N2C1=O,69.7%
9,NS(=O)(=O)c1ccc(CCN2C(=O)C3C(C2=O)C2(Cl)C(Cl)=C(Cl)C3(Cl)C2(Cl)Cl)cc1 (stereo not given),92.1%
10,COc1ccc(C(=O)NNc2nc(Cl)nc(N3CCN(C(c4ccccc4)c4ccccc4)CC3)n2)cc1,-64.3% (active)
11,CCOC(=O)[C@@H](C)C[C@H](Cc1ccccc1)NC(=O)c1csc([C@@H](C[C@H](C(C)C)N(C)C(=O)[C@@H](NC(=O)[C@H]2C[C@H](O[Si](C)(C)C(C)(C)C)CCN2C)C(C)C)OC(C)=O)n1,4.27% [9.25 µM] (active)
12,C/C(=N\NC(=O)CSc1nc2ccccc2c(=O)n1CCc1ccc(S(N)(=O)=O)cc1)c1ccccn1,13.8%
13,COc1c(Cl)c2c(c(OC)c1OC)-c1ccc(SC)c(=O)cc1[C@@H](NC(=O)OCC(F)(F)F)CC2,15.1%
14,COc1ccccc1/C=C1\Oc2cc(OCCN3CCCC3)ccc2C1=O,68.1%
15,CSc1nc2sc3cccc(Cl)c3n2c(=N)c1C#N,93.7%
16,CCc1ccc(-c2cn3ccnc3c(-c3ccc4ncn(Cc5ccccc5)c4c3)n2)cc1,49.8%
17,CN1CCN(C(=O)[C@]23CCC(C)(C)C[C@H]2C2=CC[C@@H]4[C@@]5(C)C/C(=C/c6cccnc6)C(=O)C(C)(C)[C@@H]5CC[C@@]4(C)[C@]2(C)CC3)CC1,68.5%
18,C=C1C(=O)O[C@H]2[C@H]1CC/C(CNC(=O)c1cccc3ccccc13)=C\CC[C@@]1(C)O[C@@H]21,24.3%
19,O=C1c2cccc3c(-c4ccc5c(c4)ncn5C4CCCCC4)ccc(c23)C(=O)N1c1nc2ccccc2s1,84.8%
20,Cc1ccc(-n2cc(-c3ccccc3)c3c2N=NN2CCN=C32)cc1,97.7%
